Results taken from PubChem BioAssay (Tox21).
Records with an inconclusive call do not appear. A call without a number means that no potency is given here. Active and inactive are the calls of the source. The call rests on the fitted dose curve; in most records, active means well fitted cell-killing curve with a large enough effect in the repeat runs; inconclusive means weak or mixed curves, or effect the other way; inactive means flat fitted curve, though single readings scatter.

Legend:
[1] = cAMP Responsive Elements (CRE) small molecule antagonists, cell-based qHTS assay: qHTS cell viability counter screen (AID 2060913); further: nearly all actives have a fitted effect of over 40% in size
Summary of the method: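 CRE-bla HEK293T cells (2,000/well, 18 h) given compound plus NKH477 0.25 uM final for 3 h at 37C; viability counter-screen by CellTiter-Glo luminescence in same wells after 30 min.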

[2] = cAMP Responsive Elements (CRE) small molecule agonists, cell-based qHTS assay: qHTS cell viability counter screen (AID 2060914);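 further: viability read after 3 h of compound exposure; nearly all actives have a fitted effect of over 50% in size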
Summary of the method: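 Cytotoxicity counter screen multiplexed with the CRE-bla reporter assay in HEK 293T cells: 3 h compound exposure at 37 °C, followed by CellTiter-Glo luminescence measured in the same wells.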

Compound | Potency [1] | Potency [2]
COc1ccc(OC)c(CC(C)N)c1 (stereo unspecified) | inactive | inactive
CC(C)=CC1C(C(=O)OCc2coc(Cc3ccccc3)c2)C1(C)C (stereo unspecified) | inactive | inactive
CN=C=O | inactive | inactive
